From PubChem
MARV entry inh: qHTS for inhibitors of binding or entry into cells for Marburg Virus; Marburg virus pseudotyped entry inhibition, cell reporter; Potency, µM (doses to about 37.8 µM), actives largely listed as inhibitors; hit rate 1.8% among 300,000; calls by dose curve; tested in HEK293 cells
Lassa entry inh: qHTS for Inhibitors of binding or entry into cells for Lassa Virus; Lassa virus pseudotype entry inhibition, cell reporter; Potency, µM (highest dose often 37.9 µM), hits mostly inhibitors; hit rate 1.2% among 300,000; calls by dose curve; tested in HEK293 cells; note: nearly all actives have a fitted effect of over 50% in size
Vaccinia Venus: qHTS for Stage-Specific Inhibitors of Vaccinia Orthopoxvirus: Venus Reporter Primary qHTS | hit rate 0.46% among 330,000 | Potency, µM (top dose mostly 36.5 µM), usual class: inhibitors | Vaccinia virus Venus reporter expression, fluorescence; calls by dose curve; tested in A549 cells; note: nearly all actives have a fitted effect of over 30% in size
HCV inhibitor: qHTS Assay for Inhibitors of Hepatitis C Virus (HCV); Potency, µM (titrated, usually from 41.8 µM), hits mostly inhibitors; Huh7.5.1 HCVcc-Cre infection, luciferase reporter, 44 h; AID 651820, 2012; hit rate 3.4% among 340,000; active = well fitted inhibition curve with a large enough effect; inconclusive = small, poorly fitted or top-dose-only effect, or another doubt; inactive = no such curve, though single readings can be large or run the other way
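Compounds are dispensed onto cells plated 4 h earlier at 1,000 per well, with HCVcc-Cre virus (about 0.5 moi) added next. Following 44 h of culture, luminescent signal is measured for 15 sec after 15 min with substrate at room temperature.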
VACV mCherry inh: qHTS for Stage-Specific Inhibitors of Vaccinia Orthopoxvirus: mCherry Reporter Primary qHTS; Potency, µM (doses to about 36.5 µM), most hits filed as inhibitors; hit rate 0.63% among 310,000; Vaccinia virus mCherry reporter infection, fluorescence; calls by dose curve; tested in A549 cells; note: nearly all actives have a fitted effect of over 35% in size
Hits are given with their value; 0 = inactive; ? = inconclusive; - = no result given; ! = not confirmed by another sample; [ ] = another dose, or the depositor's remark. This is a sample that favours compounds with a hit; in the whole collection about 4.6% have one here.

SMILES	MARV entry inh	Lassa entry inh	Vaccinia Venus	HCV inhibitor	VACV mCherry inh
Cc1ccc(C(C)C)c(OCc2ccc(C(=O)N/N=C/c3cccc(O)c3O)cc2)c1	7.31µM	11.6µM	?	22.4µM	10µM
CCn1c2ccccc2c2nc3cc(S(=O)(=O)N4CCOCC4)ccc3nc21	?	?	?	10µM	?
C[C@@H]1[C@H](c2ccccc2)OCCS(=O)(=O)N1Cc1ccccc1Br	-	-	0	-	0
Cc1ccc(-n2nc3c(=O)n(CCCC(=O)NCC(C)c4ccccc4)nc(C)c3c2C)cc1 (stereo not drawn)	-	-	-	22µM	-
COc1cccc(OC)c1C(=O)Nc1ccc(-c2nc3ncccc3o2)cc1	0	0	?	-	?
Cc1ccc(N(C)C(=O)Cn2cnc3onc(-c4ccc(F)cc4)c3c2=O)cc1C	-	0	0	-	0
Cc1ccnc2ccc(N)cc12	-	-	0	-	0
Cc1cc(OCC(=O)Nc2ccc(S(=O)(=O)N3CCN(C)CC3)cc2)ccc1Cl	?	0	0	?	0
c1ccc(OCCSc2nnc3sc4ccccc4n23)cc1	2.06µM	10.3µM	0	0	0
O=S(=O)(CCc1ccccc1)c1nnnn1C1CCCCC1	0	-	-	-	-
CC(C)(C)NC(=O)c1cccc(NC(=O)c2ccco2)c1	0	0	0	0	-
CCN1CCN(Cc2ccc(NC(=O)c3ccc(C)c(NC(=O)c4ccc5n[nH]nc5c4)c3)cc2C(F)(F)F)CC1	-	-	0	0	0
COc1ccc(NCC(=O)Nc2cccc(S(=O)(=O)N3CCCC3)c2)cc1Cl	-	-	-	10µM	-
CC(C)COc1ccc(C(=O)Nc2scc(-c3ccc(Cl)cc3Cl)c2C(N)=O)cc1	?	0	0	13µM	0
O=C(Cn1cnc2cc([N+](=O)[O-])ccc2c1=O)NCCc1ccc(Cl)cc1	0	0	0	14µM	0
CN(C)CCCN(C(=O)c1ccc(Br)s1)c1nc2cc3c(cc2s1)OCO3	-	-	12.6µM	?	10µM
COc1ccccc1C1(O)CCN(CC(=O)Nc2nc(-c3ccccc3)cs2)CC1	?	5.62µM	0	10µM	0
CCCCCCCCCCCCCCCCCCN(CCCCCCCCCCCCCCCCCC)c1ccccc1	-	-	0	-	0
COc1ccc2c(-c3ccccc3)cc(N3CCOCC3)nc2c1	?	?	0	12.6µM	-
COc1ccccc1Nc1nc(Cl)nc(Nc2ccccc2OC)n1	0	0	0	13µM	0
COc1ccccc1N1CCN(c2nc(C)nc3c2oc2ccccc23)CC1	?	?	-	3.5µM	-
C[C@@H](CN(C)C)CN1c2ccccc2CCc2ccccc21	13µM	-	-	-	-
Cc1ccccc1Cn1nc(C)c(NC(=O)c2sc3ccccc3c2Cl)c1C	?	0	?	32µM	0
OCCNc1c2c(nc3ccccc13)CCCC2	0	0	0	0	0
CCCCCCCC/C=C\CCCCCCCC(=O)NCCc1ccc(O)c(O)c1	4.5µM	9.2µM	0	?	0
SMILES	MARV entry inh	Lassa entry inh	Vaccinia Venus	HCV inhibitor	VACV mCherry inh
CC1CCc2c(sc3ncn(CC(=O)N=Nc4c(O)[nH]c5ccccc45)c(=O)c23)C1 (stereo not drawn)	-	-	-	0	-
O=C(/C=C1\NC2(CCCC2)Cc2ccccc21)N1CCOCC1	0	0	0	?	-
Cc1oc(-c2cccc(NC(=O)c3ccccn3)c2)nc1CNC(=O)c1ccc(C(F)(F)F)cc1	-	-	0	-	0
CCC(=O)NC(=S)Nc1ccc(NC(=O)c2cccc([N+](=O)[O-])c2C)cc1	0	0	0	?	0
COc1ccc(C2NCCc3c2[nH]c2ccccc32)cc1CN1CCc2cc(OC)c(OC)cc2C1C (stereo not drawn)	-	-	0	11.2µM	?
O=c1c(Cl)c(NCCCO)cnn1-c1nc2ccccc2[nH]1	?	?	0	10µM	0
O=C(NN/C(=N/S(=O)(=O)c1ccc(Cl)cc1)c1ccccc1)c1cccc(Cl)c1	0	-	0	0	0
O=S(c1ccc2ccccc2c1)c1cnns1 (stereo not drawn)	?	?	10µM	?	-
OCC1OC(n2cnc3c(NCc4ccccc4O)ncnc32)C(O)C1O (stereo not drawn)	?	2.2µM	?	0	?
CC(C)n1c(NCCO)nc2ccccc21	0	0	0	0	0
COc1c(-c2coc3cc4c(cc3c2=O)CC(O)C(C)(C)O4)ccc2c1C=CC(C)(C)O2 (stereo not drawn)	-	-	11.2µM	-	11.2µM
CN1N=C(C(F)(F)F)CC1=O	0	0	0	0	0
COc1cc2nc(Cl)nc(NC3CCN(Cc4ccccc4)CC3)c2cc1OC	-	-	0	-	0
COc1ccccc1Nc1cc(C)nc(Nc2ccccc2OC)n1	0	0	0	2.5µM	0
Oc1ccc(CNc2ccccc2F)c2cccnc12	?	?	10µM	11.2µM	10µM
Cn1c(=O)c([N+](=O)[O-])c(Cl)c2ccccc21	?	?	0	7.9µM	0
CCCCCOC(=O)C1=C(C)Nc2ncnn2C1c1cccs1 (stereo not drawn)	?	20.6µM	?	?	?
CNC(=O)c1ccc(CSc2nc3cccnc3n2Cc2cccc(F)c2)cc1	-	0	0	-	0
CCCC(=O)NC(c1ccccc1OC)c1ccc2cccnc2c1O (stereo not drawn)	?	?	?	3.5µM	10µM
Cc1ccc(CNC(=O)c2ccc(N3CCC4(CC3)CC(c3cccc(Br)c3)=NO4)c([N+](=O)[O-])c2)cc1	-	-	0	0	0
Cc1ccc(-c2ccnc(-n3ncc(C(=O)NCCN4CCOCC4)c3C3CC3)n2)o1	-	-	0	-	0
CCc1nc(N=Nc2c(O)[nH]c3ccccc23)c2c3c(sc2n1)CCC3	0	0	10µM	?	15.8µM
Cc1cccc(CS(=O)(=O)c2nnc([C@H](Cc3ccccc3)NC(=O)OC(C)(C)C)o2)c1	16µM	0	-	?	-
CC(=O)c1ccc(C(=O)N(CCCN(C)C)c2nc3c(C)c(C)ccc3s2)cc1	-	?	0	-	0
COC(=O)C1=C(C(=O)OC)[C@@H]2N(C)c3ccc(OC)cc3[C@@]23C[C@@H](C(=O)OC)N(C(=O)c2ccc(Br)cc2)C3=N1	-	-	11µM	0	?
O=C(NCCN1C(=O)S/C(=C\c2cccnc2)C1=O)c1cc(S(=O)(=O)N2CCOCC2)ccc1F	-	-	-	0	-
CC(NC(=O)NC(N)=O)(C(F)(F)F)C(F)(F)F	0	0	0	0	0
COc1ccc(S(=O)(=O)N(CC(=O)NCCc2ccccc2)c2ccc(Cl)cc2)cc1	0	0	0	-	0
O=C(Nc1ccc(N2CCOCC2)cc1)c1cccc(S(=O)(=O)N2CCCCC2)c1	0	0	0	10µM!	0
